Source: PubChem (National Center for Advancing Translational Sciences (NCATS))
HCMV antiviral: qHTS Assay for inhibitors of the human cytomegalovirus (HCMV). 410,000 tested, 4.5% active. HFF cells, HCMV-luciferase reporter, 72 h; stronger effect = lower value. activity change, negative = inhibition, % at 57.5 µM; in the data active means activity change below about -60%; inconclusive means no clear call, values can overlap the other calls; inactive means above about -39%
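Luciferase read-out from HCMV-luciferase-infected HFFs (MOI 1 PFU/cell) 72 h post infection at 37C; compounds added after 16 h cell attachment; activity normalized between buffer-only basal and Salinomycin (10uM) inhibitor controls.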
FMDV inh: High Throughput Screening for Foot and Mouth Disease Virus Antivirals | AID 1159524, 2015 | 410,000 tested, 1.2% active | FMDV antiviral cell-based qHTS | Potency, µM (highest dose often 57.9 µM), inactives show at the top dose activity change, negative = inhibition, most hits filed as inhibitors; calls by dose curve; tested in HEK293T cells; further: read-out not given here; potency means the concentration at half of the fitted maximal effect; nearly all actives have a fitted effect of over 45% in size
VACV Venus inh: qHTS for Stage-Specific Inhibitors of Vaccinia Orthopoxvirus: Venus Reporter Primary qHTS | Vaccinia virus Venus reporter expression, fluorescence | Potency, µM (titrated, usually from 36.5 µM), for inactives: top-dose activity change, negative = inhibition, hits mostly inhibitors | 330,000 tested, 0.46% active; calls by dose curve; tested in A549 cells; further: potency means the concentration at half of the fitted maximal effect; nearly all actives have a fitted effect of over 30% in size
Vaccinia mCherry: qHTS for Stage-Specific Inhibitors of Vaccinia Orthopoxvirus: mCherry Reporter Primary qHTS | Vaccinia virus mCherry reporter infection, fluorescence | Potency, µM (titrated, usually from 36.5 µM), for inactives: at the top dose activity change, negative = inhibition, actives largely listed as inhibitors | 310,000 tested, 0.63% active | AID 720579, 2013; calls by dose curve; tested in A549 cells; further: potency means the concentration at half of the fitted maximal effect; nearly all actives have a fitted effect of over 35% in size
HCV inh: qHTS Assay for Inhibitors of Hepatitis C Virus (HCV); Huh7.5.1 HCVcc-Cre infection, luciferase reporter, 44 h; Potency, µM (top dose mostly 41.8 µM), inactives show top-dose activity change, negative = inhibition, most hits filed as inhibitors; 340,000 tested, 3.4% active; AID 651820, 2012; active means well fitted inhibition curve with a large enough effect; inconclusive means small, poorly fitted or top-dose-only effect, or another doubt; inactive means no such curve, though single readings can be large or run the other way; further: potency means the concentration at half of the fitted maximal effect
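1,000 cells/well; 4 h culture; + compound; + HCVcc-Cre (~0.5 moi); 44 h; luciferase substrate, RT 15 min; read 15 sec.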
Starred values were filed as active, the others as inactive. Shown are actives, neighbours in structure and some others; about 7.3% of the full set was active somewhere. On the % scale 0 is the no-effect control and ±100 the full control effect.

Screening O=Cc1s/c(=N\S(=O)(=O)c2ccccc2)n(CCCCl)c1Cl returned HCMV antiviral -108*, FMDV inh 7.9µM*, VACV Venus inh inconclusive, Vaccinia mCherry inconclusive and HCV inh 4.5µM*.
Screening Cc1ccc(S(=O)(=O)CC(=O)N2CCN(c3nc4c(F)cccc4s3)CC2)cc1 returned HCMV antiviral 28, FMDV inh 0%, VACV Venus inh -19% and Vaccinia mCherry -5%.
O=C(NCc1ccco1)c1cc(S(=O)(=O)N2CCCc3ccccc32)ccc1Cl was read as HCMV antiviral -67*, FMDV inh -3%, VACV Venus inh -25%, Vaccinia mCherry inactive and HCV inh inconclusive.
For CC(=O)c1ccc2c(c1)OCO2 the results were HCMV antiviral 19, FMDV inh -21%, VACV Venus inh 12%, Vaccinia mCherry 2% and HCV inh -14%.
For COc1cccc(C(=O)C(C#N)=C(SC)SC)c1 the results were HCMV antiviral 116, FMDV inh 28µM* and HCV inh inconclusive.
O=C(Cc1csc(Nc2nc(=S)[nH]c3ccccc23)n1)NCc1ccccc1Cl was read as HCMV antiviral -4, FMDV inh 0% and HCV inh 11µM*.
For COc1cccc(NC(=O)CSc2c3c(nc4ccccc24)CCCC3)c1 the results were HCMV antiviral 9, FMDV inh 32µM*, VACV Venus inh 8%, Vaccinia mCherry -2% and HCV inh inconclusive.
For CC(Sc1ncn[nH]1)C(=O)NCc1ccccc1 (centres undefined) the results were HCMV antiviral -99*, FMDV inh -27%, VACV Venus inh -11%, Vaccinia mCherry -16% and HCV inh 13%.
`NC(=O)C(c1ccc(Br)cc1)c1ccc(C(=O)c2ccccc2)cc1` (centres undefined) gave HCMV antiviral -34, FMDV inh -21%, VACV Venus inh -14%, Vaccinia mCherry inconclusive and HCV inh 10µM*.
`Cc1ccc(-n2nc3c(=O)n(C(C)C(=O)NCc4ccccc4Cl)nc(C)c3c2C)cc1` (centres undefined) gave HCMV antiviral -92*, FMDV inh inconclusive and HCV inh inconclusive.
For NC(=O)c1ccc(Sc2nnc(-c3cccs3)n2CC2CCCO2)c([N+](=O)[O-])c1 (centres undefined) the results were HCMV antiviral 15, FMDV inh 2%, VACV Venus inh 11µM*, Vaccinia mCherry 7.9µM* and HCV inh 1%.
`O=C1CCCC(=O)N1c1ccc(N2CCN(c3ccc([N+](=O)[O-])cc3)CC2)c([N+](=O)[O-])c1` gave HCV inh 4%.
For c1ccc(Nc2cccc(Nc3ccccc3)n2)cc1 the results were HCMV antiviral -24, FMDV inh 21%, VACV Venus inh -22%, Vaccinia mCherry inconclusive and HCV inh 7.1µM*.
`O=[N+]([O-])c1ccc2c(c1)CO[C@]21O[C@H](CCO)C[C@H](O)[C@H]1O` gave HCMV antiviral -18.
Screening C(=C\c1ccc2nncn2c1)/c1ccccc1 returned HCMV antiviral 30, FMDV inh 28%, VACV Venus inh 12% and Vaccinia mCherry 19%.
For CCN(C(=O)COC(=O)c1c(NC(C)=O)sc(C)c1C)c1c(N)n(Cc2ccccc2)c(=O)[nH]c1=O the results were HCMV antiviral 0, FMDV inh 0% and HCV inh inconclusive.
For CCOc1cc(NC(=S)Nc2ccccc2)c(OCC)cc1NC(=O)c1ccc(OC)cc1 the results were HCMV antiviral -66*, FMDV inh 8% and HCV inh inconclusive.
Screening CCCCCC[n+]1ccccc1/C=C/c1ccc(N(C)C)cc1 returned HCMV antiviral -97*, FMDV inh inconclusive, VACV Venus inh inactive and Vaccinia mCherry inactive.
`O=C(c1ccc(N2CCN(C(=O)c3ccccc3)CC2)cc1)c1cccc(F)c1` gave HCMV antiviral -32, FMDV inh -22%, VACV Venus inh 1%, Vaccinia mCherry -8% and HCV inh inconclusive.
